The campaign covered roughly 52,000 compounds. About 4,300 (8.3%) were called active. The entries come from a sample that favours actives as a whole. Values without a mark were called inactive. No stated cut-off is given here; in the data, active means survival mostly below about 52% (no sharp cut-off); inactive means mostly above about 56%.

This experiment concerns DeltatarO mutant. As to the kind of experiment: growth inhibition of S. aureus wild type versus tarO mutant, primary screen, teichoic acid synthesis inhibitors, RN4220, OD600 (AID 463173). As to conditions: OD600, 18 h, hits give low values, screened at 18.75 µg/mL (by protocol).
In the case of `Cc1ccc(CCNC(=O)C2CC(=O)N(CCc3ccc(C)cc3)C2)cc1` (configuration not stated), the survival was 101%. With `COc1ccc(NC(=O)c2ccc3c(c2)CCN3S(=O)(=O)c2ccccc2)cc1` the figure was 92%; with `CSc1ncc(C(=O)Nc2ccccc2C(=O)c2ccccc2)c(C)n1`, 64%. Consider `Cc1ccc(CNC(=O)Cn2c(=O)n(-c3ccc(C)c(F)c3)c(=O)c3sc4ccccc4c32)cc1`, for which the survival was 75%. In the case of `CC1Cc2cc(C(=O)NC3CCCCC3)ccc2O1` (configuration not stated), the survival is 71%. The same measure for `CCOc1ccc(NC(=O)CSc2nc3c(oc4ccccc43)c(=O)n2-c2ccccc2C)cc1`: 79%; for `Cc1ccn2c(Nc3ccccc3C)c(-c3cccnc3)nc2c1`: 81%. With `Cc1cccc(-n2cnc3cc(C(=O)NCc4ccccc4Cl)ccc32)c1` the figure was 72%; with `Cc1ccc(-n2nc3cc(C)c(NC(=O)Cc4ccc(Cl)cc4)cc3n2)cc1`, 64%. With `CCOC(=O)CCN(c1ccccc1)S(=O)(=O)c1ccc2[nH]c(=O)ccc2c1`, the survival was 95%. Turning to `Cc1ccc(-c2nc(S(=O)(=O)c3ccc(Cl)cc3)c(N3CCCCC3)o2)cc1`, the survival is 11% (active). On to `CC(C)(C)C1CCc2c(sc(NC(=O)c3cccc(Cl)c3)c2C(N)=O)C1` (configuration not stated), for which the survival was 70%.

Regarding `CCOc1ccccc1NC(=O)c1ccc(F)c(S(=O)(=O)N2CCN(c3ccc(F)cc3)CC2)c1`, the survival was 76%.

As to `COc1ccc(CCNC(=O)CCS(=O)(=O)c2cc3c(cc2Cl)NC(=O)CO3)cc1OC`, the survival is 90%. `O=C(Nc1ccc2oc(-c3ccc4ccccc4c3)nc2c1)c1ccc(Cl)c(Cl)c1`: the survival was 83%.

On to `CCOc1ccc(NC(=O)c2ccc(-c3ccccc3)s2)cc1`, for which the survival was 86%. As to `Cc1ccc(C2C=C(c3ccccc3)Nc3nc(NS(=O)(=O)c4ccccc4)nn32)cc1` (configuration not stated), the survival was 68%. Consider `Cc1ccc(C(=O)N2CCC(C(N)=O)CC2)cc1NC(=O)c1nsc2ccccc12`, for which the survival was 87%. For `CCOC(=O)c1ccc(Nc2c(-c3ccc(N(C)C)cc3)nc3nc[nH]n23)cc1`, the survival is 102%. Consider `Cc1ccc(CNC(=O)c2cc3c(s2)-c2c(C)cccc2OC3)cc1`, for which the survival was 68%. `COc1cc(C2c3c(oc4ccc(F)cc4c3=O)C(=O)N2c2nc(C)c(C)s2)cc(OC)c1OC` (configuration not stated): the survival is 157%. With `N#C/C(=C\c1ccccc1F)c1nc2ccccc2c(=O)[nH]1` the figure was 66%; with `Cc1cccc(Cc2c(C)nc3nc(SCc4ccccc4F)nn3c2C)c1`, 84%; with `Cc1ccccc1C(=O)Nc1nnc(S(=O)(=O)N(C)c2ccc(Cl)cc2)s1`, 30% (active). For the compound `CC1=C(C#N)C(c2cccc(Oc3ccccc3)c2)C2=C(CCCC2=O)N1` (configuration not stated), the survival is 54%. For `Cc1ccc(C)c(CNC(=O)c2ccc3c(c2)nc2n3CCC(C)C2)c1` (configuration not stated), the survival was 91%. With `Cc1ccc2nc(Cl)c3cc(C(=O)NCCCN4CCC(C)CC4)sc3c2c1`, the survival was 125%. The same measure for `CC1=C(C(=O)Nc2cccnc2)C(c2ccccc2)n2nc(SCc3ccccc3)nc2N1` (configuration not stated): 74%. `COCCn1ccc2c(OCC(=O)Nc3ccccc3F)cccc2c1=O`: the survival was 25% (active). As for `CCOC(=O)c1nnn(C(CC)C(=O)Nc2c(C)cccc2C)c1C(=O)OCC` (configuration not stated), the survival is 100%. The same measure for `COc1ccc(NC(=O)Cn2c(=O)oc3cc(Cl)ccc32)c(OC)c1`: 91%.

`CCOc1ccc(C(=O)NCc2ccc3c(c2)CCN3C(=O)c2ccccc2)cc1`: the survival was -2% (active). Take `Cc1cccc(OCCCn2c(CCNC(=O)C(C)(C)C)nc3ccccc32)c1`: the survival was 77%. On to `COc1cccc(OC)c1C(=O)Nc1cccc(-c2cn3ccsc3n2)c1`, for which the survival is 82%. Consider `CCOCCn1ccc2c(OCC(=O)Nc3cc(C)cc(C)c3)cccc2c1=O`, for which the survival is 83%. For `COc1ccc(Nc2nc(N)c3cc(OC)c(OC)cc3n2)cc1`, the survival is 87%.

With `Cc1ccc(C)c(NC(=O)CCOc2ccccc2)c1`, the survival is 77%. As to `O=C(Nc1cccc(-c2nc3ccccc3[nH]2)c1)c1c(F)cccc1F`, the survival is 37% (active).

Regarding `COc1ccc(-c2nc(SCC(=O)NC(C)CCc3ccccc3)n[nH]2)cc1` (configuration not stated), the survival was 17% (active). Take `CCN(CCCNC(=O)c1cc2c(=O)n(CC)c3ccccc3c2s1)Cc1ccccc1`: the survival was 101%. With `CC(=O)N(Cc1ccccc1)Cc1cc2cc(C)ccc2n2nnnc12` the figure was 77%. As to `CCn1c(SCC(=O)OC)nnc1-c1ccc(O)cc1`, the survival was 99%.

Consider `Cc1nc(N2CCOCC2)c2c(C(=O)N3CCN(c4cccc(C(F)(F)F)c4)CC3)c(C)oc2n1`, for which the survival was 105%.

In the case of `Cc1ccc2c(=O)cc(C(=O)Nc3ccc(S(=O)(=O)N4CCCC(C)C4)cc3)oc2c1C` (configuration not stated), the survival was 51% (active). As for `COc1ccccc1CNC(=O)CSc1nc2nc(C)c(Cc3ccccc3C)c(C)n2n1`, the survival was 118%. On to `CCOc1ccc(CNC(=O)CCCn2c(=O)c3cccn3c3cccnc32)cc1`, for which the survival was 120%. In the case of `Cc1c(Cl)cccc1NC(=O)Nc1ccc2snnc2c1`, the survival was -4% (active).

For `Cc1ccc(-n2c(SCCC(C)C)nc3sc4c(c3c2=O)CC(C)(C)OC4)cc1`, the survival is 49%. For the compound `CC1CCCCN1CCCNC(=O)Cn1ncc2c([nH]c3ccccc32)c1=O` (configuration not stated), the survival was 124%. As for `CCSc1nc2sc3c(c2c(=O)n1-c1ccc(C)c(Cl)c1)CCN(C(C)=O)C3`, the survival was 61%. As to `O=C(Nc1nccs1)c1cccc(C(=O)Nc2nccs2)c1`, the survival was 98%. Regarding `Cc1c(Cl)cccc1NC(=O)c1cc(-c2cccc(Cl)c2)on1`, the survival was 61%. As for `Cc1oc(-c2cccc(Cl)c2)nc1CSc1nnc(C)n2c1cc1occc12`, the survival is 79%. The same measure for `CCOc1ccc(CN2CCc3nc(Nc4ccc5c(c4)OCCO5)ncc3C2)cc1`: 89%; for `Cc1ccc(CCNC(=O)c2ccc(Cn3c(=O)c4cccn4c4cccnc43)cc2)cc1`: 52%. The same measure for `COc1ccccc1N1CCN(C(=O)Cn2ncc3c2-c2cc(C)ccc2OC3)CC1`: 58%. In the case of `COc1cc(NC(=O)C2CCN(S(=O)(=O)c3ccc4c(c3)oc(=O)n4C)CC2)cc(OC)c1`, the survival was 102%. `CCS(=O)(=O)c1nc(S(=O)(=O)c2ccc(C)cc2)c(NC)s1`: the survival is 102%. For `COc1cccc(C(=O)CC2(O)C(=O)N(Cc3ccccc3)c3ccccc32)c1` (configuration not stated), the survival is 175%. Consider `CC(C(=O)Nc1ccccc1C(=O)N1CCCC1)n1nnc2ccccc21` (configuration not stated), for which the survival is 77%. With `COc1ccc(CNC(=O)c2cc3cc(C)ccc3n2C)cc1`, the survival was 74%. On to `CCc1ccc(C(=O)c2cn(CC(=O)Nc3cc(OC)cc(OC)c3)c3ccc(CC)cc3c2=O)cc1`, for which the survival is 84%. With `Cc1cccc(NC(=O)CSc2nc3ccc(NC(=O)c4ccco4)cc3s2)c1` the figure was 66%; with `Cc1cccc(Cn2c(Cc3ccccc3)nc3ccccc32)c1`, 22% (active). Consider `CCn1c(=O)c2cc(C(=O)Nc3cccc(C(F)(F)F)c3)sc2c2ccccc21`, for which the survival was 84%. With `Clc1ccc(-c2ccc(CNCCSc3nnnn3-c3ccccc3)o2)cc1` the figure was 52%; with `COc1ccccc1OCC(=O)Nc1c(C(=O)c2ccc(C)cc2)oc2ccccc12`, 82%; with `CNC(=O)C1CCN(C(=O)N2CC(C)Oc3ccc(Cl)cc32)CC1` (configuration not stated), 59%. As for `Cc1ccc(F)c(NC(=O)Nc2ccc3snnc3c2)c1`, the survival was 97%. Take `CC(=O)c1cccc(Nc2ccc3cc(S(=O)(=O)N4CCCC4)ccc3n2)c1`: the survival is 101%.

Regarding `O=C(Nc1nnc(S(=O)(=O)N2CCCC2)s1)c1ccccc1Br`, the survival was 36% (active). Turning to `Cc1c(C(=O)N(Cc2ccc(N(C)C)cc2)Cc2ccco2)oc2cc(Br)ccc12`, the survival is 68%. The same measure for `Cc1ccccc1/C=C(\C#N)c1nc(-c2ccc(Cl)cc2)cs1`: 14% (active).

For `CCOc1ccc(CC(=O)NCc2ccc3c(c2)CCN3C(=O)c2ccccc2)cc1OCC`, the survival was 72%. The same measure for `O=C(NCCN1CCCC1)c1ccc(Cl)cc1`: 98%. In the case of `CCCc1cc(=O)[nH]c(SCc2nc(-c3ccccc3)no2)n1`, the survival was 0% (active). With `CCCc1nn2c(=O)cc(COC(=O)c3cccc(NC(=O)COc4ccc(F)cc4)c3)nc2s1`, the survival was 99%. Take `COC(=O)CN1C(=O)C(C)(C)c2cc(S(=O)(=O)Nc3ccc(C(C)C)cc3)ccc21`: the survival was 79%. As to `O=C(Cc1ccccc1)N=Nc1c(O)[nH]c2ccccc12`, the survival was 91%. With `O=C1c2[nH]nc(-c3ccc(F)cc3)c2C(c2ccccc2F)N1c1ccccc1` (configuration not stated), the survival is 10% (active). For `Cc1nn2c(=O)cc(COC(=O)c3ccccc3NC(=O)c3ccccc3C)nc2s1`, the survival is 104%.

Regarding `CC(=O)c1ccc(NC(=O)c2cc3c(=O)oc4ccc(C)cc4c3s2)cc1`, the survival was 106%. For the compound `O=C(/C=C/c1ccco1)Nc1ccc(Cl)c(-c2nc3cc(Cl)ccc3o2)c1`, the survival is 65%.

Regarding `COc1cc(-c2ccno2)ccc1S(=O)(=O)N1CCN(c2ccc(F)cc2)CC1`, the survival is 67%.

Consider `Cc1ccccc1N1CCN(S(=O)(=O)c2nnc(NC(=O)c3ccc(Cl)cc3)s2)CC1`, for which the survival is 43% (active). For the compound `Cc1ccc(SCC(=O)Nc2ccc(O)c(-c3nc4cc(C)ccc4o3)c2)cc1`, the survival is 64%. Regarding `COc1ccc2nc(N(Cc3cccnc3)C(=O)c3ccc(Cl)cc3)sc2c1`, the survival is 89%. For the compound `CCCn1cnc2cc(NCc3ccccc3OCC)ccc21`, the survival is 35% (active).

As to `COc1cccc(N2CCN(C(=O)CN3CCSc4ccccc43)CC2)c1`, the survival was 83%. The same measure for `COc1cc2c(cc1NC(=O)C(C)Oc1ccccc1)oc1ccccc12` (configuration not stated): -1% (active). For `COc1ccccc1NC(=O)CSc1oc(-c2ccccc2)nc1S(=O)(=O)c1ccc(C)cc1`, the survival was 158%. `COc1cc2c(cc1NC(=O)COc1ccc(Cl)cc1)oc1ccccc12`: the survival was 46% (active). The same measure for `COc1ccc(CNC(=O)c2ccc3nc(CCc4ccccc4)oc3c2)cc1OC`: 79%; for `CCc1ccccc1NC(=O)C1CCN(S(=O)(=O)c2cn(C)cn2)CC1`: 93%. For `CCOc1ccc(-n2nc3ccc(NC(=O)c4ccc(-c5cccc(Cl)c5)o4)cc3n2)cc1`, the survival is 45% (active).

Regarding `Cc1oc(-c2ccc(Cl)cc2)nc1CS(=O)CC(=O)NCc1ccc(Cl)cc1` (configuration not stated), the survival is 63%.

Consider `CCOc1ccc(C(=O)Nc2ccc3oc(-c4cccc5ccccc45)nc3c2)cc1`, for which the survival is 60% (active).

The record behind these values is PubChem BioAssay AID463173 (ICCB-Longwood Screening Facility, Harvard Medical School, 2010).
